Screening data (PubChem)
AMPAR-TARP mod: modulates AMPAR-stargazin complexes; O88602+P19491; HEK293 GluA2+stargazin, membrane potential dye (FDSS), glutamate EC50; hits were called plate by plate, in both directions; calls only at 30 µM; hit rate 3.5% among 40,000; AID 1259245;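 active means any of four per-well response measures lying three or more SD from its plate-wide compound average, in either direction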
GIRK2 act: Activators of human GIRK2-containing channels; activation (% efficacy), % for hits at 37.5 µM; 34,000 tested, under 10 active; HEK293 GIRK2/NPY4 cells, thallium flux fluorescence; P48051;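 active means primary screen hit, no activity in plain HEK293 cells, and in GIRK2-only cells above 5% efficacy rising with concentration; inactive means the rest, including fluorescent compounds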;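 further: efficacy is normalized control-subtracted fluorescence 15 s after thallium addition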
Starred values were filed as active, the others as inactive; i = inactive; / = not tested or not shown; + = active, no number. This is one part of a sample in which hits are shown more often than they occur.

SMILES	AMPAR-TARP mod	GIRK2 act
COc1ccc(OC)c(-c2ccc(=O)n(CC(=O)Nc3ccc(NC(C)=O)cc3)n2)c1	i	i
Cc1cc([N+](=O)[O-])ccc1NC(=O)c1ccc(=O)n(Cc2ccc(F)cc2)c1	i	i
Cc1ccc(Nc2cc(C)nc(N3CCN(C(=O)COc4ncccn4)CC3)n2)cc1	+	i
O=C(NCC(O)(c1ccccc1)C(F)(F)F)c1ccc(Cl)c(Cl)c1 (centres undefined)	i	i
COc1ccc(C(=O)CSc2cc(C)c3ccccc3n2)cc1	i	/
O=C(NCC(O)(c1cccs1)C1CC1)C1(c2ccc(Cl)cc2)CCCC1 (centres undefined)	i	i
Nc1sc(SCC(=O)NCc2ccc(F)cc2)nc1-c1ccccc1	+	i
Brc1cccc(-c2nnc3sc(-c4cccnc4)nn23)c1	+	i
CS(=O)(=O)c1ccc(CC(=O)N(Cc2ccccn2)c2nc3ccc(F)cc3s2)cc1	i	/
CSc1ccccc1NC(=O)C(=O)NCC1CCN(Cc2ccco2)CC1	i	i
C=CCN1CC(c2nc3ccccc3n2Cc2ccc(Cl)cc2)CC1=O (centres undefined)	+	/
CC(C)NC(=O)C(=O)c1cn(CC(=O)N2CCOCC2)c2ccccc12	i	/
CC(c1ccccc1)n1c(N2CCCCCC2)nc2c1c(=O)n(C)c(=O)n2C (centres undefined)	+	i
O=C(O)CCN1CCN(Cc2ccccc2)CC1	i	i
COc1ccc(S(=O)(=O)CCC(=O)Nc2sc3c(c2C(N)=O)CCCC3)cc1	i	i
O=S(=O)(NCC(O)c1ccc(C(F)(F)F)cc1)c1ccc2c(c1)OCCO2 (centres undefined)	i	i
CC(=O)c1cccc(NC(=O)c2ccc(S(=O)(=O)N(C)C3CCCC3)cc2)c1	i	/
Nc1c(C(=O)NC2CCCCC2)nnn1-c1cccc(Cl)c1	i	i
COc1ccccc1CNC(=O)C(=O)NCCC1CCCCN1S(=O)(=O)c1ccccc1 (centres undefined)	+	/
Cc1cccc(C)c1OCC(O)Cn1c(C2CC2)nc2ccccc21 (centres undefined)	i	i
Cc1cc(C(=O)Nc2sc3c(c2C#N)CCC(C)C3)nn1C(C)C (centres undefined)	i	i
COc1ccc(Nc2nc(N3CCNCC3)nc3ccccc23)c(OC)c1	+	/
CS(=O)(=O)Nc1cccc(NC(=O)C2CC(=O)c3ccccc32)c1 (centres undefined)	i	i
CCOc1ccc(C(=O)NCC(c2ccc(F)cc2)N2CCOCC2)cc1OCC (centres undefined)	i	/
C=CCN1CC(c2nc3ccccc3n2Cc2ccccc2Cl)CC1=O (centres undefined)	i	/
SMILES	AMPAR-TARP mod	GIRK2 act
CC(=O)N1CCc2c(sc(NC(=O)c3ccc(S(=O)(=O)C(C)C)cc3)c2C(N)=O)C1	+	i
Cn1nc(CNC(=O)c2cccc(C#N)c2)c2ccccc2c1=O	+	i
COc1ccc(-n2nnc3c(N4CCN(C(=O)c5ccccc5SC)CC4)ncnc32)cc1	+	/
CN(C)C(=O)Cc1ccc(NC(=O)Cc2ccc(Cl)cc2)cc1	i	i
CCOC(=O)c1ccc2c(c1)sc(=NC(=O)c1ccn(CC)n1)n2CCSC	/	i
O=C(NCC(O)(c1cccs1)C1CC1)C1c2ccccc2Oc2ccccc21 (centres undefined)	+	i
CC(C)S(=O)(=O)c1cccc(C(=O)Nc2sccc2C#N)c1	i	i
CC1=C(C(=O)OC(C)(C)C)C(c2ccccc2F)NC(=O)N1 (centres undefined)	+	/
COc1ccc(NC(=O)CN2CCN(c3nccn3-c3ccc(C)cc3)CC2)c(OC)c1	i	i
CS(=O)(=O)N1CCCC(C(=O)N(Cc2ccccc2)Cc2ccccc2)C1 (centres undefined)	i	i
CC1CCc2c(sc(NC(=O)c3ccno3)c2-c2nc3ccccc3s2)C1 (centres undefined)	i	i
COc1cccc(COc2coc(C(=O)Nc3nc4ccc(Cl)cc4s3)cc2=O)c1	i	i
CCOc1ccc(-c2[nH]ncc2C(=O)O)cc1Cl	i	/
Cc1ccc(S(=O)(=O)CCCC(=O)Nc2nc(-c3cc([N+](=O)[O-])cs3)cs2)cc1	+	i
COc1ccc(-c2c(C)oc3c4c(ccc3c2=O)OCN(C2CCS(=O)(=O)C2)C4)cc1 (centres undefined)	i	i
O=C(NCc1ccco1)C(=O)Nc1c2c(nn1-c1ccc(Cl)cc1)CS(=O)(=O)C2	i	i
COc1ccc(N2C(=O)CS(=O)(=O)C23C(=O)N(Cc2ccccc2C)c2ccccc23)cc1 (centres undefined)	+	/
O=C(CCN1C(=O)c2ccccc2S1(=O)=O)Nc1ccc(S(=O)(=O)Nc2nccs2)cc1	i	i
O=C(CCC1CCCC1)Nc1ccc(CC(=O)N2CCOCC2)cc1	/	i
CCOC(=O)c1ccccc1NC(=O)CSc1c(CC(C)C)cnc2c1c(=O)n(C)c(=O)n2C	+	/
COc1ccc(-c2ccc(N3CCC(C(=O)N4CCN(C)CC4)CC3)nn2)cc1	i	i
Cc1cc(=O)[nH]c(SCC(=O)N2CCN(C(c3ccccc3)c3ccccc3)CC2)n1	i	/
O=C(c1cccc(F)c1)N(CCCn1ccnc1)c1nc2c(F)cccc2s1	+	i
COC(=O)c1sc2ccccc2c1NC(=O)C1CCCCC1	+	/
O=C(CSc1ccc(F)cc1)N1CCCSCC1CN1CCOCC1 (centres undefined)	/	i
SMILES	AMPAR-TARP mod	GIRK2 act
Cc1c(-c2ccccc2)c(=O)oc2c3c(ccc12)OCN(CCN1CCOCC1)C3	i	i
COc1cc(COCC2CCN(CC(=O)Nc3ccc4c(c3)OCO4)CC2)cc(OC)c1	i	i
O=C(Cc1cc(-c2ccc3c(c2)OCCO3)on1)NCc1ccccc1	+	i
O=C(COc1ncccn1)N1CCN(c2ccc(Nc3ccccn3)nn2)CC1	+	i
CCOc1ccc(N2CC(c3nc4ccccc4n3CCOC)CC2=O)cc1 (centres undefined)	i	i
Cc1onc(-c2ccccc2Cl)c1C(=O)NCC1(c2ccccc2)CCOCC1	i	i
Cc1cc(C)c2c(n1)nn1c(N3CCCCC3)cc(C)nc21	+	i
CC(C)c1nnc(C2CCN(C(=O)NC3CCCCC3)CC2)o1	i	i
Cc1cc(C)cc(-n2ccnc(SCC(=O)Nc3c(C)cc(C)cc3C)c2=O)c1	+	/
COc1ccc(OCC(=O)NCCc2ccc(OC)c(OC)c2)cc1	i	i
O=C(c1ccc(Br)o1)N(C(=O)N1CCCCC1)c1ccc(Cl)cc1	+	/
O=C(COc1ccc2ccccc2c1)NCC(O)c1ccc(C(F)(F)F)cc1 (centres undefined)	/	i
CCOCCn1c(=O)c2c(nc3n2CCCN3c2cccc(C)c2C)n(C)c1=O	i	/
CCCCC1CCC(C(=O)Nc2noc3ncccc23)CC1 (centres undefined)	/	i
COc1ccc(C(=S)N2CCN(C(=S)c3cccc(Br)c3)CC2)cc1	/	i
CCN(CC)CCNC(=O)C(=O)Nc1ccc([N+](=O)[O-])cc1	i	/
CCOc1ccc(C(=O)Nc2cc3c4c(c2)CCC(=O)N4CCC3)cc1	i	i
